PKM2 inhibitor: PKM2 (human) enzyme inhibition | P14618 | purified PKM2, ATP generation, Kinase-Glo luminescence | Potency, µM (titrated, usually from 57.5 µM), hits mostly inhibitors | hit rate 0.058% among 260,000; active = well fitted inhibition curve with a large enough effect; also: nearly all actives have a fitted effect of over 60% in size
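Enzyme run at intermediate activity with final 0.1 mM ADP, 0.5 mM PEP (50 mM imidazole pH7.2, 50 mM KCl, 7 mM MgCl2), incubated 1 h at r.t. ATP formed read by Kinase-Glo luminescence, normalized to no-enzyme (full inhibition) and uninhibited wells.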
Of the large screens only hits and unclear results are named; the others gave an inactive call. The full list was thinned out, with hits kept by preference.

S=P(Nn1cnnc1)(c1ccc(Br)cc1)c1ccc(Br)cc1	none
CSc1nc2ccccc2n1C(=O)Oc1ccccc1	none
Cc1cc2c(C(C)C)c(O)c(O)c(C=O)c2c(O)c1-c1c(C)cc2c(C(C)C)c(O)c(O)c(C=O)c2c1O	none
CCn1ccnc1CN1CCCC(C(=O)c2cc(C)c(OC)c(C)c2)C1 (stereo not given)	none
CC(=NCc1ccco1)c1c(O)n(-c2ccccc2)c(=O)[nH]c1=O	none
CN(C)C(=O)Oc1ccc(OCc2nc3ccccc3[nH]2)cc1	PKM2 inhibitor 11µM
CC(=O)Nc1ccc(N(C(=O)Cn2nnc3ccccc32)C(C(=O)NC2CCCC2)c2ccc(O)c(O)c2)cc1 (stereo not given)	none
CN(C)C(=S)SSC(=S)N(C)C	PKM2 inhibitor 14µM
O=C(Nc1cccnc1)C1CCN(S(=O)(=O)c2cccs2)CC1	none
CCC(C)C1(CC)C(=O)NC(=O)N=C1N (stereo not given)	none

Source: PubChem BioAssay
